Artemis inh – inhibitors of human Artemis endonuclease activity | Q96SD1 | recombinant Artemis, quenched FAM hairpin cleavage fluorescence | inhibition, % at 10 µM | 30,000 tested, 0.78% active;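 active = at 10 µM dose, at least 30% inhibition, measured as corrected fluorescence normalized to stimulator and neutral control wells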
Target sequence (Q96SD1 whole entry, looked up): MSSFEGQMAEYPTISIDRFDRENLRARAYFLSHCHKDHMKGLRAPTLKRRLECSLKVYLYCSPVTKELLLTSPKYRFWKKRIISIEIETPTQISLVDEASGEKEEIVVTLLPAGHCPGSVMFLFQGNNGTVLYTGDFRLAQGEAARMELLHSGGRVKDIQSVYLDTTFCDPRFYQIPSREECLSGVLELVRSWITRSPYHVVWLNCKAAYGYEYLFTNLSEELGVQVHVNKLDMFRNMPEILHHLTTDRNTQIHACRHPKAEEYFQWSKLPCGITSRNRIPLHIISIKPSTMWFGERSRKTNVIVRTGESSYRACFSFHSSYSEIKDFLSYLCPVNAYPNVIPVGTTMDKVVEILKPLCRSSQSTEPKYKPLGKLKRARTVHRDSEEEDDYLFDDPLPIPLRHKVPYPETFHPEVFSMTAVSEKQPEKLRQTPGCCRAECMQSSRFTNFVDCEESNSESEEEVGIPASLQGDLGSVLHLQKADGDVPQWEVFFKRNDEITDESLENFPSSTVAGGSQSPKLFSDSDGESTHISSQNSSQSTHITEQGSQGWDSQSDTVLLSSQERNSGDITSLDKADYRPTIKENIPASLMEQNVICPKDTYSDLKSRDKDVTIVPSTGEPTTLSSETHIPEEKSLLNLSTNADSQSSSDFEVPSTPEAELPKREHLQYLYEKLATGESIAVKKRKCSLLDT
* marks the source's active call; other numbers are inactive results. Only a selection was taken, and hits are over-represented in it overall.

SMILES | Artemis inh
CC1S/C(=C(\C#N)C(=O)NCc2ccco2)N(c2ccc(F)cc2)C1=O (stereo not drawn) | 4
Cn1nc(C(=O)Nc2cccc(C(F)(F)F)c2)ccc1=O | 3
Cc1ccc(-c2cc(C(=O)NCc3ccco3)c3ccccc3n2)s1 | 3
Cc1ccc(NC(=O)CN2C(=O)S/C(=C\c3cccn3-c3cccc(C(=O)O)c3)C2=O)c(C)c1 | 32*
Cc1onc(-c2ccccc2)c1C(N)=O | 3
CSc1nnc(-c2sc3cc(C(F)(F)F)cnc3c2-c2ccccc2)n1C | -1
CCSC1=N/C(=C\c2ccc3c(c2)OCO3)C(=O)S1 | 5
COc1c(C)cccc1C(=O)Nc1ccc(N2CCOCC2)c(Cl)c1 | -1
Cc1ccc(CNC(=O)c2cc3c(=O)n4ccccc4nc3n(Cc3ccco3)c2=N)cc1 | 41*
O=C(Cn1nnc(-c2ccccc2Cl)n1)NCc1ccc2c(c1)OCO2 | -7
Cn1c(SCC(=O)NC(=O)NCc2ccco2)nnc1C(F)(F)F | 7
Cc1cc(C)n(-c2nc(C)nc(NCc3ccccc3)n2)n1 | -2
C=CCn1c(=O)c(C(=O)Nc2cccnc2)c(O)c2ccccc21 | 16
COCCCn1c(=N)c(C(=O)NC2CCCCC2)cc2c(=O)n3ccccc3nc21 | 2
O=C(Cc1ccccc1)NC(Nc1cccc2ccccc12)C(Cl)(Cl)Cl (stereo not drawn) | -1
O=C(c1ccc2c3c(cccc13)C(=O)N(O)C2=O)N1CCCCC1 | 47*
Cn1cccc1CC(=O)N/N=C\c1cccs1 | -4
CCOC(=O)Nc1ccc2c(c1)Sc1ccccc1N2C(=O)CCN1CCOCC1 | -3
COC(=O)Cn1ncn2cccc2c1=O | 0
Nc1ccc2oc(-c3cccc4ccccc34)nc2c1 | -2
CC(=O)Nc1ccc(S(=O)(=O)N(Cc2ccco2)CC2CCCO2)cc1 (stereo not drawn) | -1
O=c1c2ccccc2nc(-c2ccco2)n1/N=C/c1ccccc1O | -2
CCOC(=O)CSc1nnnn1-c1cc(OC)c(Cl)cc1OC | -13
Oc1ccccc1-c1nc(N2CCN(Cc3ccccc3)CC2)c2ccccc2n1 | 13
CC1CCCCN1S(=O)(=O)c1ccc(C(=O)Nc2nnc(-c3ccccc3Cl)o2)cc1 (stereo not drawn) | 32*
SMILES | Artemis inh
Cc1ccc(/C=N\NC(=O)C2COc3cc4ccccc4cc3O2)o1 (stereo not drawn) | 4
C=CCc1cccc2cc(C(=O)OCC(=O)c3ccccc3)c(=O)oc12 | 9
O=[N+]([O-])c1cccc(-c2ccc(/C=N/NC(=S)Nc3ccccc3)o2)c1 | 16
Cc1cc(N2C(=O)C(O)=C(C(=O)c3ccco3)C2c2ccc(O)cc2)no1 (stereo not drawn) | -2
O=C(O)c1cc(-c2ccco2)nc2ccc(Br)cc12 | 42*
CSc1nc2ccccc2cc1/C=C(\C#N)c1cccc(Cl)c1 | -4
CCOCCCNC(=O)C(NC(=O)CC1NC(=O)NC1=O)c1ccc(Cl)cc1 (stereo not drawn) | -1
O=C(/C=C/c1ccccc1)c1cc(Br)ccc(=O)c1O | 36*
Cc1cc(OCC(=O)Nc2ccc(N3CCCC3)cc2)cc(C)c1Cl | 66*
COc1ccccc1NC(=O)N1CCc2[nH]c3ccc(Cl)cc3c2C1 | 5
CCOc1ccc2nc(NC(=O)C3CCCN(S(=O)(=O)c4cccs4)C3)sc2c1 (stereo not drawn) | 34*
CSc1nc2ccccc2n1CC(=O)Nc1cc(C(F)(F)F)ccc1N1CCOCC1 | -5
O=C(CN1CCCC1)N/N=C/c1ccc(-c2cccc(Cl)c2)o1 | 0
COc1cc2ccccc2c2c1CCCC2=O | 3
Cc1cccc(N/C(=N\S(=O)(=O)c2ccccc2)C(F)(F)F)c1 | -4
COc1ccc(OC)c(NC(=O)C2COc3ccccc3O2)c1 (stereo not drawn) | -1
O=C(Nc1ccc(Cl)cc1)c1ccc2c(c1)OCO2 | -5
CCCC(=O)Nc1ccc(N2CCCCC2)cc1 | -6
CC(=O)N(/N=C1\Sc2ccccc2C1=O)c1ccccc1C | 32*
CCCCN(CC)S(=O)(=O)c1ccc(C(=O)Nc2nnc(-c3ccccc3Cl)o2)cc1 | 10
O=C(C1CCCCC1)N(Cc1nc2sc3c(c2c(=O)[nH]1)CCCC3)Cc1cccs1 | 15
O=C(NC(=S)NCc1ccccc1)C1CCCCC1 | -1
CCN(CC)C(=O)C(=O)N/N=C/c1cccs1 | 53*
CCN1CCc2c(sc(NC(=S)NC(=O)c3ccccc3)c2C#N)C1 | 1
NC(=O)C(c1ccc(Cl)cc1)c1ccc(Sc2ccc(Cl)cc2)nn1 (stereo not drawn) | 10
SMILES | Artemis inh
N#Cc1nc(-c2ccc(OCc3ccc(Cl)cc3)cc2)oc1NCCCn1ccnc1 | 49*
CSC1=N/C(=C\c2ccc(C)o2)C(=O)S1 | 7
Cn1c(-c2ccc(CN3CCCCC3)o2)nc2ccccc21 | 3
COc1cccc(-c2nc(CS(=O)(=O)c3ccccc3)no2)c1 | 0
CCOC(=O)C(C)n1ncn2cccc2c1=O (stereo not drawn) | 33*
COc1ccc(Nc2nc(NCc3ccco3)nc(N/N=C/c3ccccc3)n2)cc1 | 72*
CC(C)=CC1C(C(=O)Nc2ccc(Br)cn2)C1(C)C (stereo not drawn) | 2
CC(=O)N/C(=C/c1ccc2c(c1)OCO2)C(=O)NCCCO | -13
Cc1ccnc(NC(=O)c2cccc(NS(=O)(=O)c3ccccc3C)c2)c1 | 9
CCOc1ccccc1N1CCN(C(=O)C(F)(F)F)CC1 | -4
COc1ccc(N/C(C)=C2/C(=O)C(=O)N(CCO)C2c2ccc([N+](=O)[O-])cc2)cc1 (stereo not drawn) | -1
COc1ccccc1-c1nnc(NC(=O)c2ccc(S(=O)(=O)N(C)C)cc2)o1 | 7
O=C(Nc1nc2nc(-c3ccccc3)cc(=O)n2[nH]1)c1ccccc1 | -1
CCc1ccc(/C=C/C(=O)c2c(C)cc(C)[nH]c2=O)cc1 | 2
Cc1cccc(-n2c(CCCN3C(=O)c4ccccc4C3=O)nc3ccccc3c2=O)n1 | -11
CCN1/C(=C/c2ccc3ccccc3[n+]2CC)C=Cc2ccccc21 | 38*
COCc1cc(=O)n2[nH]c(-c3ccsc3-n3c(C)ccc3C)cc2n1 | 24
Cc1cc(C(=O)CSc2n[nH]c(-c3ccccc3F)n2)c(C)n1Cc1cccs1 | -2
c1ccc(N2CCN(c3nc(-c4ccccn4)nc4ccccc34)CC2)cc1 | 93*
CC1=C(C#N)CCC(=O)N1Cc1ccc(C)cc1 | 2
O=C(Nc1cccnc1)c1cnn2c(C(F)F)cc(C3CC3)nc12 | -4
N#Cc1c(N2CCCC2)nc(N)c2c(N)nc(N3CCCC3)cc12 | 67*
CCCCCCn1c(N2CCN(c3ccccc3)CC2)nc2c1c(=O)[nH]c(=O)n2C | 11
COC(=O)c1cc(NC(=O)Cn2c(=O)cnc3ccccc32)cc(C(=O)OC)c1 | -1
CC1(C)CC(=O)C2=C(C1)Oc1nc3ccccc3cc1C2C(C#N)C#N (stereo not drawn) | -4
SMILES | Artemis inh
COc1ccc(/C=N/NC(=O)c2nn(-c3ccc(C)c(C)c3)c(=O)c3ccccc23)cc1 | 13
CCOC(=O)N1CCN(c2ccc(C(=O)c3ccccc3)cc2F)CC1 | 0
Cc1[nH]n(-c2ccccc2)c(=O)c1C(C[N+](=O)[O-])c1ccc(Br)cc1 (stereo not drawn) | 34*
NC(=O)c1cc2cc(Br)ccc2oc1=NCc1ccccc1 | 1
CCOC(=O)c1c(NC(=O)CSc2nnc3c(n2)[nH]c2ccccc23)sc2c1CCN(C)C2 | 42*
O=C1c2ccncc2C(=O)N1Cc1cccc(Cl)c1 | 4
CN1C(=O)/C(=C/c2ccccc2OCc2ccccc2F)NC1=S | -3

Source: PubChem
